Experimental data from PubChem BioAssay.
Where “and” joins values, the source holds several entries; their conditions need not be identical. Identical values can stand only once. Calls of active or inactive are those of the source.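 Rule for the calls, unless noted: active = normalized viability below 100% at a tested concentration; inactive = the rest.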

Legend:
[1] = sensitizers of A549 cells to miR-34 induction, primary screen, imaging, A549 dox-inducible miR-34, nuclei and caspase counts (AID 1347080;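 active = compounds whose cell count with miR-34 switched on is under 0.7 times the count with it off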); conditions: A549 miR-34 inducible, Hoechst nuclei count, 48 h
[2] = survival rescue of mitochondrial mutant cells in low glucose, primary screen, MELAS cybrids, Rieske KO mouse fibroblasts, CellTiter-Glo (AID 1508586;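 active = mean z-score across replicates of 1.96 or higher in either the MELAS or the Rieske mutant cell line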;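 note: z relative to plate mean and SD of compound and empty wells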)
[3] = ovarian cancer cell viability with rucaparib, profiling panel, oncology-focused library, rucaparib conditional (AID 1508598); conditions: patient-derived ovarian cancer cells, CellTiter-Glo viability, 144 h, stronger effect = lower value
[4] = LFS_MB_P medulloblastoma growth inhibition, cell-based, chromothripsis tumors, cisplatin or BGB combos (AID 1671449; in the data active = inhibition above about 80%;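 note: cells exposed for 96 hours; 0% = vehicle DMSO and 100% = killing by high DMSO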); conditions: LFS_MB_P medulloblastoma cells
[5] = HDN33 neuroblastoma growth inhibition, cell-based, chromothripsis tumors, cisplatin or BGB combos (AID 1671450; in the data active = inhibition above about 80%;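 note: cells exposed to compound for four days; 0% = vehicle DMSO and 100% = cell killing by high DMSO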); conditions: HDN33 neuroblastoma cells, stronger effect = higher value
[6] = ICB984 medulloblastoma cell growth inhibition, synergistic combos for chromothripsis tumors, cisplatin or BGB combos (AID 1671451); conditions: ICB984 medulloblastoma cells, drug combinations, stronger effect = higher value;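 note: cells exposed for 96 hours before readout; 0% = vehicle DMSO and 100% = killing by high DMSO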

What does the source list for `C[C@@]1(c2nc3c(C(N)=O)cccc3[nH]2)CCCN1`?
fold change ([1]; stronger effect = lower value, cell number ratio, induced over uninduced): 0.941 (inactive); fold change ([1]; measured here: relative caspase fold change +Dox/-Dox): 1.01; cell count ([1]; measured here: total cells with miR-34 induction, stronger effect = lower value): 6840; cell count ([1]; measured here: total cells without miR-34 induction): 7270; z-score ([2]; MELAS cybrid survival, CellTiter-Glo 48 h, stronger effect = higher value): -0.268 (inactive); z-score ([2]; Rieske KO mouse fibroblast survival, CellTiter-Glo 72 h): 0.497; viability ([3]; at 0.000305 µM, OCI-C5x cells, with rucaparib 10 µM, 100% = cells with rucaparib alone): 125% (inactive); viability ([3]; at 0.000305 µM, OCI-C5x cells, without rucaparib): 110% (inactive); viability ([3]; at 0.000305 µM, OCI-P5x cells, with rucaparib 20 µM, 100% = cells with rucaparib alone): 108% (inactive); viability ([3]; at 0.000305 µM, OCI-P5x cells, without rucaparib): 83.4% (active); viability ([3]; at 0.00122 µM, OCI-C5x cells, with rucaparib 10 µM, 100% = cells with rucaparib alone): 114% (inactive); viability ([3]; at 0.00122 µM, OCI-C5x cells, without rucaparib): 114% (inactive); viability ([3]; at 0.00122 µM, OCI-P5x cells, with rucaparib 20 µM, 100% = cells with rucaparib alone): 97.2% (active); viability ([3]; at 0.00122 µM, OCI-P5x cells, without rucaparib): 101% (inactive); viability ([3]; at 0.00488 µM, OCI-C5x cells, with rucaparib 10 µM, 100% = cells with rucaparib alone): 122% (inactive); viability ([3]; at 0.00488 µM, OCI-C5x cells, without rucaparib): 109% (inactive); viability ([3]; at 0.00488 µM, OCI-P5x cells, with rucaparib 20 µM, 100% = cells with rucaparib alone): 106% (inactive); viability ([3]; at 0.00488 µM, OCI-P5x cells, without rucaparib): 102% (inactive); viability ([3]; at 0.0195 µM, OCI-C5x cells, with rucaparib 10 µM, 100% = cells with rucaparib alone): 121% (inactive); viability ([3]; at 0.0195 µM, OCI-C5x cells, without rucaparib): 106% (inactive); viability ([3]; at 0.0195 µM, OCI-P5x cells, with rucaparib 20 µM, 100% = cells with rucaparib alone): 98.2% (active); viability ([3]; at 0.0195 µM, OCI-P5x cells, without rucaparib): 95.2% (active); viability ([3]; at 0.0781 µM, OCI-C5x cells, with rucaparib 10 µM, 100% = cells with rucaparib alone): 120% (inactive); viability ([3]; at 0.0781 µM, OCI-C5x cells, without rucaparib): 104% (inactive); viability ([3]; at 0.0781 µM, OCI-P5x cells, with rucaparib 20 µM, 100% = cells with rucaparib alone): 91.6% (active); viability ([3]; at 0.0781 µM, OCI-P5x cells, without rucaparib): 102% (inactive); viability ([3]; at 0.313 µM, OCI-C5x cells, with rucaparib 10 µM, 100% = cells with rucaparib alone): 132% (inactive); viability ([3]; at 0.313 µM, OCI-C5x cells, without rucaparib): 102% (inactive); viability ([3]; at 0.313 µM, OCI-P5x cells, with rucaparib 20 µM, 100% = cells with rucaparib alone): 98.3% (active); viability ([3]; at 0.313 µM, OCI-P5x cells, without rucaparib): 91% (active); viability ([3]; at 1.25 µM, OCI-C5x cells, with rucaparib 10 µM, 100% = cells with rucaparib alone): 111% (inactive); viability ([3]; at 1.25 µM, OCI-C5x cells, without rucaparib): 108% (inactive); viability ([3]; at 1.25 µM, OCI-P5x cells, with rucaparib 20 µM, 100% = cells with rucaparib alone): 90% (active); viability ([3]; at 1.25 µM, OCI-P5x cells, without rucaparib): 87.4% (active); viability ([3]; at 5 µM, OCI-C5x cells, with rucaparib 10 µM, 100% = cells with rucaparib alone): 123% (inactive); viability ([3]; at 5 µM, OCI-C5x cells, without rucaparib): 108% (inactive); viability ([3]; at 5 µM, OCI-P5x cells, with rucaparib 20 µM, 100% = cells with rucaparib alone): 80.7% (active); viability ([3]; at 5 µM, OCI-P5x cells, without rucaparib): 91.4% (active); inhibition ([4]; at 0.5 µM, stronger effect = higher value): -30.4% (inactive) and -7.42% (inactive); inhibition ([4]; measured here: combination with BGB IC20, at 0.005 µM): 18.7% and -30.5%; inhibition ([4]; measured here: combination with BGB IC40, at 0.005 µM): -17.7% and -33.9%; inhibition ([4]; measured here: combination with BGB IC40, at 0.05 µM): 4.58% and -46.4%; inhibition ([4]; measured here: combination with cisplatin, at 0.5 µM, stronger effect = higher value): -30.4% and -24.5%; inhibition ([4]; measured here: combination with cisplatin, at 5 µM, stronger effect = higher value): -24.1% and -57.4%; inhibition ([5]; BGB combo, at 5 µM): -38.7% and -21.7%; inhibition ([5]; at 0.5 µM): -18.6% (inactive) and -27.5% (inactive); inhibition ([5]; cisplatin combo, at 5 µM): -25% and 2.08%; inhibition ([5]; measured here: with BGB IC20 combination, at 0.5 µM): -20.1% and -23.6%; inhibition ([5]; measured here: with cisplatin IC20 combination, at 0.5 µM): -10.4% and -15.2%; inhibition ([5]; single agent, at 5 µM): -35.1% and -10.6%; inhibition ([6]; BGB IC20 combo, at 0.005 µM): -43.5% and -1.75%; inhibition ([6]; BGB IC40 combo, at 0.005 µM): -45.8% and -18.7%; inhibition ([6]; BGB IC40 combo, at 0.05 µM): -19.5% and -39.6%
